Reference: PubChem BioAssay (NCI)
Where “and” joins values, the source holds several entries; their conditions need not be identical. Equal entries are not always repeated. Compounds without any hit were thinned out: in the full panel of roughly 83,000, 20% have a hit.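 Values shown are percent growth following 48 h exposure of cells in 96-well plates to a single concentration of compound; below 10 was considered active.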 Calls of active or inactive are those of the source.

Tested on: RPMI-8226 leukemia
Assay: NCI-60 one-dose screen, 48 h (100 = growth as untreated, 0 = no growth, -100 = all killed)
Conditions: 10 µM unless noted

| SMILES | growth |
| --- | --- |
| CN1CCN(CCCN2c3ccccc3Sc3ccc(Cl)cc32)CC1 | 76.3% (inactive) and 92.3% (inactive) |
| O=C(c1cccc(Br)c1)N1CCN(c2ccnc3cc(Cl)ccc23)CC1 | 70.7% (inactive) |
| N#CSc1c[nH]c2ccc(/C=C/C(=O)/C=C(/C=C/c3ccc4[nH]cc(SC#N)c4c3)OB(F)F)cc12 | -12.2% (active) |
| COc1cc(Nc2nc3ccccc3cc2C(=O)Nc2ccc(F)c(F)c2)cc(OC)c1OC | 21.8% (inactive) |
| CCOC(=O)CC1CSC(c2cccc(Cl)c2)=N1 (centres undefined) | 104% (inactive) |
| CC/C=C\C/C=C\C[C@H](O)C/C=C1/C(=O)C=C[C@@H]1C/C=C\CCCC(=O)OC | -8.73% (active) |
| CCCCCCNC(=O)Oc1ccc(/C(=C(/CC)Cc2ccccc2)c2ccc(OCCCN(C)C)cc2)cc1 | 75.2% (inactive) |
| NC(N)=NC(N)=NCCCc1ccco1 | 106% (inactive) |
| O=C(N=Nc1c(O)[nH]c2ccccc12)Nc1ccccc1Cl | 84.8% (inactive) |
| O=C(N/N=C/c1ccc(O)cc1O)c1cccc(Nc2ccnc(C(F)(F)F)c2)c1 | 30.8% (inactive) |
| O=C(Nc1ccc2ccccc2c1)c1cc2ccccc2cc1O | 49.9% (inactive) |
| Cc1ccc(-c2nc3nc(-c4ccccc4)nc(N4CCN(S(=O)(=O)c5ccccc5)CC4)c3o2)cc1 | 105% (inactive) |
| Cn1cc(C2=C(c3cccc4ccccc34)C(=O)NC2=O)c2cc(Br)ccc21 | 121% (inactive) |
| CC[C@@H]1NC(=O)[C@H]([C@H](O)[C@H](C)C/C=C/c2ccc(CN3C(=O)C(C)=C(C)C3=O)cc2)N(C)C(=O)[C@H](C(C)C)N(C)C(=O)[C@H](CC(C)C)N(C)C(=O)[C@H](CC(C)C)N(C)C(=O)[C@@H](C)NC(=O)[C@H](C)NC(=O)[C@H](CC(C)C)N(C)C(=O)[C@H](C(C)C)NC(=O)[C@H](CC(C)C)N(C)C(=O)CN(C)C1=O | 53.3% (inactive) |
| O=C1/C(=C/c2ccc(F)c(F)c2)CN(C(=O)C(Cl)Cl)C/C1=C\c1ccc(F)c(F)c1 | -31.4% (active) |
| O=C1C(c2c[nH]c3ccccc23)=C(c2coc3cc(Br)ccc23)C(=O)N1O | 89.8% (inactive) |
| CC1=CC(C)(C)NC(=S)N1c1ccc(Cl)cc1 | 100% (inactive) |

| SMILES | growth |
| --- | --- |
| O=C1/C(=C/c2ccccc2)CN(C(=O)C(Cl)Cl)C/C1=C\c1ccccc1 | -25.6% (active) |
| CC(=O)N1N=C(c2ccc(Nc3nc(Nc4ccc(F)cc4)nc(Nc4ccc(Cl)cc4)n3)cc2)CC1c1ccc(N(C)C)cc1 (centres undefined) | 55% (inactive) |
| CCCN1C(=O)/C(=c2\sc3n(c2=O)NC2C(N=3)N(CC)C(=O)N2CC)c2ccccc21 (centres undefined) | 45.5% (inactive) |
| CONC1=Nc2cc(NC(N)=NCc3ccccc3)c(N(C)C3CCCCC3)cc2OC1 | 38.5% (inactive) |
| Cc1c(CC(=O)OCCO)cc(-c2ccc(Cl)cc2)n1-c1ccccc1 | 72.1% (inactive) |
| COc1cc(/C=C2\CCC/C(=C\c3cc(CN4CCCC4)c(O)c(OC)c3)C2=O)cc(CN2CCCC2)c1O | 14.2% (inactive) |
| Fc1ccccc1-c1cnn2cc(-c3ccccc3)cnc12 | 98% (inactive) |
| CC(C)(C)c1cc(NC(=O)Nc2ccc(-c3cn4c(n3)sc3cc(OCCN5CCOCC5)ccc34)cc2)no1 | -11% (active) and 22.8% (inactive) |
| COc1ccc(/C=N/NC(=O)CN2CCN(c3cc4c(cc3F)c(=O)c(C(=O)O)cn4C3CC3)CC2)cc1O | 92.3% (inactive) |
| NNCCc1ccccc1 | 95.3% (inactive) and 110% (inactive) |
| CNC(=O)c1cc(Oc2ccc3nc(NC(=O)Nc4ccc(C(F)(F)F)cc4)sc3c2)ccn1 | 70.4% (inactive) |
| CC1=C2[C@@H](CC1)[C@]1(C)O[C@@](C3CC3)(C[C@H]1OC(=O)CO)[C@H]2OC(=O)/C=C/c1ccccc1 | 84.3% (inactive) |
| O=C(c1ccc(Nc2nccc(NCCCNc3ccnc4cc(Cl)ccc34)n2)cc1)N1CCCCC1 | 81% (inactive) |
| CCN(CC)CC#CCOC(=O)[C@]1(C)CCC[C@]2(C)c3ccc(C(C)C)cc3CC[C@@H]12 | 21.3% (inactive) |
| Nc1nc2ccccc2c2c(=O)c3ccc(Cl)cc3sc12 | 95.7% (inactive) |
| Nc1nc2c(s1)CCc1cn(S(=O)(=O)c3ccccc3)cc1-2 | 98.9% (inactive) and 91.4% (inactive) |
| COc1cccc(NC(=O)c2sc3nc(C)c(C(O)c4ccccc4)cc3c2N)c1 (centres undefined) | 13.8% (inactive) |
